The sample as a whole holds a higher share of the strongest signals than the screen did.
Assays:
Assay in all cases: glycan array binding signal (z-score within array); higher = stronger binding
Conditions in all cases: glycan notation: IUPAC condensed, linker removed
[1] = target: Gal(b1-4)GlcNAc(b1-3)Gal(b1-4)GlcNAc(b1-3)[Gal(b1-4)GlcNAc(b1-3)Gal(b1-4)GlcNAc(b1-6)]GalNAc
Method in brief: (§1)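 The binding signal is a Z-score computed within each array and averaged over linkers. Arrays of the same protein sequence at different concentrations or buffers were also averaged together. Data originate from 3228 arrays in the Consortium for Functional Glycomics database, kept only where the protein sequence was available.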

[2] = target: Gal(b1-4)GlcNAc(b1-3)GalNAc
Method in brief: as §1

Gal3S(b1-4)Glc6S = target: Gal3S(b1-4)Glc6S
Method in brief: as §1

[3] = target: Gal3S(b1-4)[Fuc(a1-3)]Glc
Method in brief: as §1

Gal4S(b1-4)GlcNAc = target: Gal4S(b1-4)GlcNAc
Method in brief: as §1

Gal6S(b1-4)GlcNAc = target: Gal6S(b1-4)GlcNAc
Method in brief: as §1

[4] = target: GalNAc(b1-3)Gal(a1-6)Gal(b1-4)Glc
Method in brief: as §1

GalNAc(b1-4)GlcNAc6S = target: GalNAc(b1-4)GlcNAc6S
Method in brief: as §1

GalNAc6S(b1-4)GlcNAc = target: GalNAc6S(b1-4)GlcNAc
Method in brief: as §1

Glc(a1-4)Glc = target: Glc(a1-4)Glc
Method in brief: as §1

Glc(b1-4)Glc = target: Glc(b1-4)Glc
Method in brief: as §1

[5] = target: GlcNAc(b1-3)Gal(b1-4)GlcNAc(b1-3)Gal(b1-4)GlcNAc(b1-3)Gal(b1-4)GlcNAc(b1-2)Man(a1-3)[GlcNAc(b1-3)Gal(b1-4)GlcNAc(b1-3)Gal(b1-4)GlcNAc(b1-3)Gal(b1-4)GlcNAc(b1-2)Man(a1-6)]Man(b1-4)GlcNAc(b1-4)[Fuc(a1-6)]GlcNAc
Method in brief: as §1

GlcNAc(b1-4)GlcNAc = target: GlcNAc(b1-4)GlcNAc
Method in brief: as §1

Kdn(a2-3)Gal(b1-3)GlcNAc = target: Kdn(a2-3)Gal(b1-3)GlcNAc
Method in brief: as §1

[6] = target: Man(a1-2)Man(a1-3)[Man(a1-2)Man(a1-6)]Man(a1-6)[Man(a1-2)Man(a1-2)Man(a1-3)]Man(b1-4)GlcNAc(b1-4)GlcNAc
Method in brief: as §1

[7] = target: Man(a1-3)[Man(a1-6)]Man(b1-4)GlcNAc(b1-4)[Fuc(a1-6)]GlcNAc
Method in brief: as §1

[8] = target: Neu5Ac(a2-3)Gal(b1-3)]Neu5Ac(a2-3)Gal(b1-4)]GlcNAc
Method in brief: as §1

[9] = target: Neu5Ac(a2-3)Gal(b1-4)GlcNAc(b1-3)Gal(b1-4)GlcNAc(b1-3)Gal(b1-4)GlcNAc(b1-2)Man(a1-3)[Neu5Ac(a2-3)Gal(b1-4)GlcNAc(b1-3)Gal(b1-4)GlcNAc(b1-3)Gal(b1-4)GlcNAc(b1-2)Man(a1-6)]GalNAc
Method in brief: as §1

[10] = target: Neu5Ac(a2-3)Gal(b1-4)GlcNAc(b1-3)GalNAc
Method in brief: as §1

[11] = target: Neu5Ac(a2-3)Gal(b1-4)[Fuc(a1-3)]GlcNAc(b1-3)GalNAc
Method in brief: as §1

[12] = target: Neu5Ac(a2-6)Gal(b1-3)GlcNAc(b1-3)[Gal(b1-4)GlcNAc(b1-6)]Gal(b1-4)Glc
Method in brief: as §1

[13] = target: Neu5Ac(a2-6)Gal(b1-4)GlcNAc(b1-2)Man(a1-3)[GlcNAc(b1-2)Man(b1-4)GlcNAc(b1-2)Man(a1-6)]Man(b1-4)GlcNAc(b1-4)GlcNAc
Method in brief: as §1

[14] = target: Neu5Ac(a2-6)Gal(b1-4)GlcNAc(b1-2)Man(a1-3)[GlcNAc(b1-4)][Neu5Ac(a2-6)Gal(b1-4)GlcNAc(b1-2)Man(a1-6)]Man(b1-4)GlcNAc(b1-4)GlcNAc
Method in brief: as §1

[15] = target: Neu5Ac(a2-6)Gal(b1-4)GlcNAc(b1-6)[Gal(b1-3)]GalNAc
Method in brief: as §1

[16] = target: Neu5Ac(a2-6)GalNAc(b1-4)GlcNAc6S
Method in brief: as §1

[17] = target: Neu5Ac(a2-8)Neu5Ac(a2-3)Gal(b1-4)GlcNAc
Method in brief: as §1

[18] = target: Neu5Ac(a2-8)Neu5Gc(a2-3)Gal(b1-4)GlcNAc
Method in brief: as §1

B1: LlpA1 (Pseudomonas fluorescens), Q4KHC3 (protein)
chain: MGSSHHHHHHSSGLVPRGSHMAWIRYDFTDNGSSVLPARYYMAPNQYLQSPNKRFKLLFQADGNLALYDGAQLAWVADQNTPFTNVSKGNKKDPMMVFMNYGFVLDDPLRGRIWSTTPSDPTMGSREDASLRAFTQVQDDGNIVTVDTIPHWYAPNGRVFTPAVGAAMIIGGTTELVPGQFYSAGEHSLVFQGDGNLVVYGPNSSVIWATYTQNKGGVRCVMQEDGNLVIYAANNGVVWQSGTGGHPGATIRLQANGSFTIVTERPVWARFGYTPTIKPPRVFYPDHKWKTGSYTWNNVF
[1]
  glycan array binding signal (z-score): 2.36
[2]
  glycan array binding signal (z-score): -0.927
Gal3S(b1-4)Glc6S
  glycan array binding signal (z-score): -0.494
[3]
  glycan array binding signal (z-score): -0.518
Gal4S(b1-4)GlcNAc
  glycan array binding signal (z-score): 0.315
Gal6S(b1-4)GlcNAc
  glycan array binding signal (z-score): 0.079
[4]
  glycan array binding signal (z-score): 0.158
GalNAc(b1-4)GlcNAc6S
  glycan array binding signal (z-score): 1.64
GalNAc6S(b1-4)GlcNAc
  glycan array binding signal (z-score): 1.35
Glc(a1-4)Glc
  glycan array binding signal (z-score): 0.211
Glc(b1-4)Glc
  glycan array binding signal (z-score): -1.02
[5]
  glycan array binding signal (z-score): 1.27
GlcNAc(b1-4)GlcNAc
  glycan array binding signal (z-score): 0.141
Kdn(a2-3)Gal(b1-3)GlcNAc
  glycan array binding signal (z-score): -0.948
[6]
  glycan array binding signal (z-score): 0.448
[7]
  glycan array binding signal (z-score): -0.367
[8]
  glycan array binding signal (z-score): 0.082
[9]
  glycan array binding signal (z-score): 2.75
[10]
  glycan array binding signal (z-score): -0.31
[11]
  glycan array binding signal (z-score): 0.206
[12]
  glycan array binding signal (z-score): -0.201
[13]
  glycan array binding signal (z-score): 2.45
[14]
  glycan array binding signal (z-score): -0.209
[15]
  glycan array binding signal (z-score): 0.228
[16]
  glycan array binding signal (z-score): -0.028
[17]
  glycan array binding signal (z-score): -0.552
[18]
  glycan array binding signal (z-score): 8.89

— the supplement of paper PMC8728848
